In all, about 53,000 sequences went through this assay and about 3,700 (7%) were called active.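 How the source made its calls: active means gene knockdowns whose robust z-score for IL-1 alpha signal is at least 2 or at most -2, so actives lie on both sides; inactive means the rest.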 Shown is part of a subset that was picked to be rich in actives.

The nature of the test: Components of the Cytosolic LPS Sensing Pathway: Gene Identification via Genome-wide siRNA Screen.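 Further: robust z of the log signal after scaling to non-targeting control siRNA wells of the plate.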 Particulars: RAW264.7 macrophages, IL-1a HTRF, actives lie on both sides, screened at 100 nM (by protocol), cells primed 5 h with Pam3CSK4 first. An outline of the steps:
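Mouse macrophage line RAW264.7 is transfected with siRNA (100 nM final), grown 48h, primed with TLR ligand Pam3CSK4 5 h and given intracellular LipidA 24 h. IL-1a in supernatant is read by HTRF and viability by luminescence.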
Consider GGAACAGUCUGAAAUACACTT against Usp18, for which the z-score is -0.907 (inactive).
GGAUCUAUAAGGACUACAUTT against Bmp7: the z-score was 4.01 (active).
Regarding GGACCACCUAAGUUUAAGCTT against Pde6g, the z-score is -0.557 (inactive).
For GGUCAUCUUACAGUUUAAATT against Smap2 the value was 0.593 (inactive).
CGAGGAUUUCUGUUACUUATT against Lyst: the z-score is 1.19 (inactive).
Then GGAGGAAGAAACAACAAUGTT against Calhm5, with 0.76 (inactive).
Then CAAACUGGGUCCCAAUGAATT against Ndufa4, with 2.7 (active); and GCAGCAUGAAUCACACCUUTT against Dtd2, with -1.29 (inactive).
Then GCUUACUACCAUUGGGAAUTT against Samt2, with 1.65 (inactive); and GCCAACCUGAAACCAUCUATT against Ptprg, with 0.0567 (inactive); and GGUGACUGACAACCAGACATT against Dkkl1, with -0.171 (inactive).
Regarding GGUGUUGCUUAUCAUCGGCTT against Mrgprh, the z-score is -2.03 (active).
Then GGAAAUCAAAGAGAAAGUUTT against Rassf3, with -0.748 (inactive); and GGAGGAAAAUGUCCUUGUUTT against Pth, with 0.25 (inactive).
On to GGAACUAUUUUUUACCCAATT against Dclre1a, for which the z-score was -0.497 (inactive).
For GGGAACAGUAUCUGAUUCATT against Polg, the z-score is 2.35 (active).
Turning to GGACUGCCUUAUGCUACGATT against Setd5, the z-score was -0.44 (inactive).
GGCUUGUUCAAGAGAAGAUTT against Slc25a41: the z-score is 0.177 (inactive).
Then GGCUCAUUUGCUGAGUGUGTT against Fscn2, with 1.68 (inactive); and GGUCAUUGAGCUGAUGGACTT against Elovl1, with 4.34 (active).
As for GCUUUUGACACUUAUAUGATT against Ptk7, the z-score was -0.299 (inactive).
For CCGGGUAGUCUUUUUGGUGTT against 9130019O22Rik the value was -1.72 (inactive).
Take GGAUAUCAGGGUUGUUAAGTT against Txnl4b: the z-score is 0.952 (inactive).
For GGUAUUUAUGAAGCACACATT against Clcn3 the value was 0.451 (inactive); for CCUCGGUCAGAUUCCUGAUTT against Phpt1, 0.101 (inactive); for GGUGAUAUAGCUAUUUUCUTT against Fbxw11, 0.711 (inactive).
For CGUGGAGAGAUCAAUCCCGTT against Adad1 the value was -2.01 (active); for CGGCAUGAGCAGUUUAUAUTT against Col19a1, -1.04 (inactive).
Consider GGAGGCAGUGUUUUGUCAATT against Fgd4, for which the z-score was -0.912 (inactive).
For “GCUACUAAACAGGGUGUGATT against Gpsm3” the value was -2.42 (active); for GCGGCUACGUGUUUGACUATT against Csnk1g2, -0.735 (inactive).
On to GGGAUGCUUUUGGCCCAAATT against Rita1, for which the z-score was 0.901 (inactive).
Turning to GGAAAUUCACACAGAUGAATT against Mtmr12, the z-score is -1.27 (inactive).
For GGAUCAGGAUUUAAUGAAUTT against Zc2hc1a, the z-score is -1.13 (inactive).
Then GGCAUAGUUGCUGUUCUCUTT against Slc9a9, with -0.871 (inactive); and GAGCAGAGGAUUGAUGCACTT against Nlrp4g, with 0.918 (inactive).
In the case of CCGACCUGAAGACCUUACATT against Tmem18, the z-score was -0.501 (inactive).
In the case of CUUCUUGGUGGGUCUGACUTT against Taar7e, the z-score is -2.63 (active).
Consider GCCAAACUUACGUUUUUGATT against Trak2, for which the z-score is 0.81 (inactive).
For GGUGUCAUUCACAAAAACUTT against Csnk1g1 the value was -1.09 (inactive); for GGAUAUCGAGGAGAUGAUCTT against Aoc3, -2.17 (active); for CCAAAUCCCAGAGUUAUUUTT against Htr2c, 0.361 (inactive).
For CCUGGAGUUAGUUUGACAGTT against Atf4, the z-score was -0.042 (inactive).
For GGAAAGUGAAAGUUAGUUUTT against Cbx6 the value was 0.244 (inactive).
For CCAGACUACGGUGCUAAGATT against Defb21 the value was 2.49 (active).
Consider GGAGAGCAUGUGACCAAAATT against Safb2, for which the z-score is 0.758 (inactive).
For the sequence CCAGCAAAAUCACUUAAUATT against Emb, the z-score is -0.648 (inactive).
As to GGUGUGUGAAAUCACUCACTT against Oxnad1, the z-score is 0.303 (inactive).
For CCUGAAAAAAUUUAUCGCCTT against Pcgf3 the value was -0.363 (inactive).
In the case of GGGUGCUCUGAAGAAGCAATT against Olfr488, the z-score was -2.04 (active).
As to GGCACAAAGCAAGAUUACCTT against Cebpz, the z-score is 0.422 (inactive).
Regarding GGGCUCCACAUGUUUGCAUTT against Ehmt1, the z-score is 0.392 (inactive).
With GCUAGAGGUGACUGAUGUCTT against Tti1, the z-score is -1.26 (inactive).
As to GCAGAUCAAUGGAUUCACCTT against Olfr57, the z-score was -1.51 (inactive).
For GGCAGAUUGAUAAAAUUCATT against Stag1 the value was -0.223 (inactive); for GCAGAUGUACUCUAAGGGUTT against Adam23, 1.17 (inactive).
Take GGCAAAUGAGAAACAGCAATT against Cxcl16: the z-score was -2.23 (active).
For GGAUGCAUUUCUGAGCCACTT against Tacc2 the value was -1.62 (inactive).
For GCUGUUUAUCUAGCUGUUATT against Mmp8, the z-score was 0.782 (inactive).
Then GGACAAACAGGGAGAAAGATT against Mogat2, with -0.091 (inactive); and GCCAACGCAGCAAAAGCUCTT against Rsrp1, with 0.0495 (inactive); and GGAAGUGAAUAUUGAGUUUTT against Bccip, with 2.04 (active).
For GGAAGAGGAGGUGACAUACTT against Exd1 the value was -1.15 (inactive).
On to GGCUGGAGAAGUAAUGAUATT against Sp100, for which the z-score was 0.62 (inactive).
Turning to GGGCAAAUUAGAGACCAAGTT against Nwd2, the z-score was 0.692 (inactive).
Consider GCAGAUCCGAGACAAGUAUTT against Cplx2, for which the z-score is -1.91 (inactive).
Consider GCAUCACUGGAAAUCUUACTT against Olfr807, for which the z-score was -2.31 (active).
As for GGAGAAAUAACUGAAAUUCTT against Klhl13, the z-score was -0.816 (inactive).
For GCCUGACGGCACGUAUGUATT against Acox1 the value was 0.527 (inactive); for GGAACCAUCUUCAACCAACTT against Eme1, -1.44 (inactive).
For GGCUUUUAGCUACCUUGUGTT against AW209491 the value was -0.704 (inactive); for CCGUCCCUAUGAAAUCAGCTT against Lrat, 2.28 (active).
On to CGUUCUUGAGAGUCGAUCATT against Smoc2, for which the z-score was -0.19 (inactive).
Then GGAAGAAGUUGGAGAUGUUTT against Hsd17b11, with -0.629 (inactive); and GGUUGUGACUACACUAUGGTT against Zfp456, with -1.7 (inactive).
Turning to GGCUCAGAAGAAAAUGGAUTT against Kcnk4, the z-score was 0.166 (inactive).
For the sequence CGGACAGAUACAAUAGCUATT against Zc3h4, the z-score is -1.53 (inactive).
GGCAAUGGAGAGAGAGAUGTT against Patl1: the z-score was -2.36 (active).
For GGAAUGAGGUUUGUAGACUTT against Arsg the value was -0.765 (inactive); for GGAGGAAGACACUCCCUCUTT against Atf4, -0.778 (inactive).
For the sequence GGAGCCUCAGGUCCAAAUGTT against Fancd2os, the z-score was 1.89 (inactive).
Regarding GCUGAUGUUAAAUUCGCAGTT against Serpinb3b, the z-score is 1.33 (inactive).
For GGACGAUGGUUCCUGAAAATT against Snap91 the value was -1.39 (inactive); for “GGAAGCGUAAAUAAGUGUCTT against Emp2”, 0.772 (inactive).
For GGCUUGAAGCCCUAGUACUTT against Prss30 the value was 2.46 (active).
Then CCACUCCCAUAAGGGCUAUTT against Smo, with -0.144 (inactive).
Regarding GGUUUAGGCAACUAAGUUGTT against Stat5a, the z-score was 0.426 (inactive).
For GGAUAUUCCUGGACUGACATT against Rps6 the value was -0.996 (inactive); for GGGAACAAGACAACACAGCTT against Adam11, 2.03 (active).
For CCUUCUUGUGGGAGUGAAATT against Chodl the value was -0.0597 (inactive).
In the case of CGCACUUACCGUGUCCUAUTT against Homer3, the z-score is 0.0495 (inactive).
For GCCUAUGCAGCUCUCUCUGTT against Acat3 the value was 0.772 (inactive); for GAAAAAAUGCCAGCUGUGGTT against Sec61b, 0.379 (inactive).
GUUCAAGACGGAGAAGAGGTT against Gpr27: the z-score is 3.03 (active).
For CGAGCUGUUAGAAUUCAGATT against Jakmip1 the value was -0.818 (inactive); for GCAUAUGAUGGUCCUUACCTT against Cox6b1, 0.019 (inactive); for GCACUUUGGCAUAUUUUCATT against Slc6a15, -0.391 (inactive).
Then GCUGAUUCCGUGUCCCAACTT against Gng2, with 3.42 (active).
For GGAAACCUGAUUGCAUAUGTT against Nup37 the value was -0.259 (inactive).
In the case of GGUUUCCAUAUUUGGAUCCTT against Dhx40, the z-score was 0.0331 (inactive).
Consider GGACUUAUUCGAUAUAGUATT against Nt5c1b, for which the z-score was -1.23 (inactive).
As to GGAGAAGGAGAUGUCCAAUTT against Guca2b, the z-score was 0.777 (inactive).
Then GGACUUCUUAACCGCCCUGTT against Sirt5, with 0.355 (inactive); and GGAUGUCUAACCCAAAUAGTT against Ly6e, with 2.74 (active); and GGGUUUCUGACCCUUGGUUTT against Vmn1r220, with -1.42 (inactive).
For “GCGGGAACCAUUUUUGUGATT against Cdh11” the value was -1.18 (inactive); for GGUCUUUGAAUGGAACAAUTT against Aldh7a1, -1.04 (inactive).
For GCUAAUUCCCUGGCCUCAATT against Tro the value was -0.627 (inactive).

Values taken from PubChem BioAssay AID1508600 (Functional Genomics Laboratory (NCATS/FGL), 2020).
